Screens (PubChem BioAssay)
Rows were chosen to be rich in hits. Some 8% of all compounds tested hit in one or more screens of this group.
HT1080 IDH1KD tx: toxicity to HT-1080 IDH1 knockdown cells (counter line) | HT-1080 IDH1 knockdown viability, ATP luminescence, 48 h | actives 2% (n = 360,000) | AID 686971 | Potency, µM (highest dose often 46.1 µM), actives largely listed as cytotoxic
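IDH1KD HT-1080 cells, 750/well, RPMI + 5% FBS; compound pinned after 2 h settling; 48 h, 37 °C; CellTiter-Glo luminescence; % activity normalised to DMSO and no-cell wells; curves fitted, classed by r2 and efficacy.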
KB-3-1 cytotox: KB-3-1 parental cell cytotoxicity. KB-3-1 viability, CellTiter-Glo ATP luminescence, 72 h. Potency, µM (highest dose often 46.1 µM), most hits filed as cytotoxic. actives 1.4% (n = 400,000); further: nearly all actives have a fitted effect of over 60% in size
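Parental KB-3-1 adenocarcinoma cells in phenol-red-free DMEM with 10% FBS were pin-treated with compounds at several concentrations, incubated 72 h at 37 °C, and viability read by CellTiter-Glo luminescence; concentration-effect curves were fitted after normalization.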
HT1080NT lethal: kills 2HG-producing HT-1080-NT fibrosarcoma cells. HT-1080-NT fibrosarcoma viability, CellTiter-Glo ATP luminescence, 48 h. Potency, µM (top dose mostly 46.1 µM), hits mostly cytotoxic. actives 1.6% (n = 360,000);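 further: NT is the 2HG producing partner of a matched IDH1 knockdown line; nearly all actives have a fitted effect of over 55% in size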
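Viability of the 2HG-overproducing fibrosarcoma line after 48 hours of compound exposure at 37 degrees C was determined by luminescence with CellTiter-Glo, and concentration-effect curves were then fitted and categorized.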
MCF10A rerep: inducers of DNA re-replication in MCF 10A breast cells; MCF 10A DNA re-replication, Hoechst nuclear intensity, 48 h; Potency, µM (doses to about 46.1 µM), most hits filed as activators; actives 2.9% (n = 350,000); AID 624296; further: nearly all actives have a fitted effect of over 50% in size
SW480 rerep: DNA re-replication induction in SW480 cells; actives 1.8% (n = 340,000); AID 624297; SW480 DNA re-replication, Hoechst DNA content imaging, 48 h; Potency, µM (top dose mostly 46.1 µM), usual class: activators; further: nearly all actives have a fitted effect of over 55% in size
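Cells (250 per well) received 23 nL compound or DMSO by pin tool and were kept 48 hr at 37 C, 5% CO2. Nuclei were then stained with Hoechst for 40 min and scanned for DNA content.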
KB-V1 MDR tox: kills drug-selected multidrug resistant KB-V1 cells | KB-V1 MDR cells viability, CellTiter-Glo, 72 h | Potency, µM (doses to about 46.1 µM), most hits filed as cytotoxic | actives 3.4% (n = 400,000); further: nearly all actives have a fitted effect of over 60% in size
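KB-V1 cells (P-gp-expressing MDR subline of KB-3-1) in phenol-red-free DMEM with 10% FBS were exposed to library compounds over a concentration series for 72 h at 37 degrees C. Viability read by CellTiter-Glo luminescence; concentration-effect curves fitted after normalization.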
Numbers stand for hits; . = inactive; ? = inconclusive; / = not tested or not shown; [ ] = remark or other dose. The call rests on the fitted dose curve; in most records, active means well fitted curve in the direction sought with a large enough effect; inconclusive means small, poorly fitted or top-dose-only effect, or another doubt; inactive means no such curve, though single readings can be large; an effect the other way counts as inactive or inconclusive.

SMILES | HT1080 IDH1KD tx | KB-3-1 cytotox | HT1080NT lethal | MCF10A rerep | SW480 rerep | KB-V1 MDR tox
CCOc1ccc(C(=O)c2cn(CC(=O)Nc3ccc(C)c(C)c3)c3ccc(OCC)cc3c2=O)cc1 | / | . | / | / | / | .
Cc1cc2cc(CN(Cc3cccs3)S(=O)(=O)c3ccc4c(c3)OCCO4)c(=O)[nH]c2cc1C | . | . | . | . | . | .
COc1c(C)cc(S(=O)(=O)N2CCCC2)c(C)c1C | . | . | . | . | . | 23.1µM
CCn1c(=O)c2cc(C(=O)N(CC(C)C)CC(C)C)sc2c2ccccc21 | / | . | / | / | / | ?
COCCn1c(C)cc(C(=O)CSc2nc3ccccc3c(=O)n2Cc2ccco2)c1C | . | ? | . | . | . | 0.65µM
Cc1ccc(Cl)cc1N1CCN(C(=O)Cn2c(-c3cccs3)cc3cc(F)ccc32)CC1 | / | . | / | / | / | .
CC(=O)c1ccc(NC(=O)c2sc(-n3nc(C)c(CCC(C)C)c3C)nc2C)cc1 | / | . | / | / | / | .
COc1cccc(OCC(=O)Nc2ccncc2)c1 | . | ? | . | . | . | .
COc1ccccc1NC(=O)C12CC3CC(C1)CC(c1ccc(C)cc1)(C3)C2 | . | . | . | . | . | 16µM
Cc1ccc(-n2nc3c(N4CCC(C(=O)NCCc5cccs5)CC4)nnc(C)c3c2C)cc1 | 16µM | . | ? | ? | ? | .
O=C(Nc1ccccc1Cl)N1CCC2(CC1)Oc1ccccc1C(=O)N2Cc1ccc(F)cc1 | / | . | / | / | / | .
COc1ccc(/C=N/Nc2cc(C)nc(-n3nc(C)cc3C)n2)cc1 | ? | ? | ? | ? | ? | .
COc1ccc(C(=O)Nc2cccnc2Sc2ccc(Cl)cc2)cc1 | . | . | . | . | .[9.22 µM] | .
COc1ccc(-c2cc(-c3ccc(OC)c(OC)c3)n[nH]2)c(O)c1 | ? | ? | . | ? | . | 2.59µM
Cc1ccc(C(C)NC(=O)/C(C#N)=C\c2c(C)[nH]c3ccccc23)cc1 (stereo not drawn) | ? | . | ? | ? | ? | 12µM
Cc1nnsc1-c1onc(C)c1C(=O)Nc1cc(Cl)cc(Cl)c1 | ? | . | ? | . | . | 16µM
COc1ccc(Nc2nnc(SCc3cn4c(C)cccc4n3)s2)cc1 | . | 11.6µM | . | ? | ? | ?
O=[N+]([O-])c1cccc(NC(=S)Nc2nc(-c3ccccc3Cl)cs2)c1 | 18µM | ? | ? | ? | . | .
COc1ccc(N(C)C(=O)Cn2cc(S(=O)(=O)N3CCN(c4ccccc4F)CC3)c3ccccc3c2=O)c(OC)c1 | / | . | / | / | / | .
Cc1onc(-c2c(F)cccc2Cl)c1C(=O)OCC(=O)NC(N)=O | . | ? | . | . | . | ?
C=CCc1ccc(OCC(O)CN2CCC(Cc3ccccc3)CC2)c(OC)c1 (stereo not drawn) | .[9.24 µM] | . | ? | . | ? | 21µM
O=C1CCCC2=C1C(c1ccc(Cl)cc1)C1C(=O)c3ccccc3C1=N2 (stereo not drawn) | ? | . | ? | 13µM | 15µM | .
CC(=O)N(C)c1ccc(OCC(O)Cn2c3ccc(Cl)cc3c3cc(Cl)ccc32)cc1 (stereo not drawn) | ? | 21µM | . | ? | ? | 21µM
O=C(Nc1cc(Cl)cc(Cl)c1)c1cc(S(=O)(=O)N2CCc3ccccc3C2)ccc1F | / | . | / | / | / | .
O=C1C[C@H]2C=CCc3cccc(c32)CN1Cc1ccc(Cl)cc1 | / | . | / | / | / | 18µM
SMILES | HT1080 IDH1KD tx | KB-3-1 cytotox | HT1080NT lethal | MCF10A rerep | SW480 rerep | KB-V1 MDR tox
O=C(O)CCn1cc(/C=C\C(=O)c2ccc(Cl)cc2)c(-c2cccc(Br)c2)n1 | ? | . | . | 12µM | . | .
O=C(COc1ccc(Cl)cc1Cl)NCc1ccco1 | . | . | . | . | . | .
COc1ccc(Cl)cc1NC(=O)c1cc2ccc3ccc(C)[nH]c3c2n1 | / | . | / | / | / | ?
N#C/C(=C(/O)c1cccc(F)c1)c1nc2ccccc2s1 | . | 5.8µM | . | . | . | 2.9µM
CC(=O)Nc1nc2ccccc2n1Cc1ccccc1Cl | ? | ? | 18µM | ? | . | ?
Cc1ccc(CNC(=O)c2cc(-c3ccc(C)cc3)nc3n[nH]c(-c4cccc([N+](=O)[O-])c4)c23)cc1 | / | . | / | / | / | .
C/C(CC(=O)NCc1ccco1)=N\NC(=O)COc1ccc(Cl)cc1Cl | ? | ? | 21µM | ? | . | ?
CCOc1ccccc1/C=N/n1c(C2CCCCC2)n[nH]c1=S | . | . | . | 26µM | . | .
CN(C(=O)Cn1nnc(-c2ccc(S(C)(=O)=O)cc2)n1)c1ccccc1 | / | . | / | / | / | .
CC1(C)CC(n2c(NCCO)nc3c(c2=O)C2(CCCC2)Cc2ccccc2-3)CCO1 (stereo not drawn) | .[9.24 µM] | . | ? | . | . | .
CCOC(=O)c1ccc(NC(=O)Nc2c[nH]c(=O)[nH]c2=O)cc1 | / | . | / | / | / | .
COc1ccc(/C=C/C(=O)c2ccc(NC3=NCCCS3)cc2)cc1OC | ? | . | ? | ? | ? | ?
O=C(CCN1CCN(CCO)CC1)Nc1ccccc1 | . | . | . | 0.65µM | . | .
Cc1cc(C)n(-c2nnc3n2N=C(c2c[nH]c4ccccc24)CS3)n1 | 14.6µM | 7.31µM | ? | ? | ? | ?
Fc1ccc(CNc2cc(-c3ccccc3)nc3nncn23)cc1 | / | . | / | / | / | .
O=C(CCc1ccccc1)NCC(c1ccco1)N1CCc2ccccc21 (stereo not drawn) | 5.2µM | 3.7µM | 6.5µM | 4.6µM | 18µM | 7.3µM
O=C(NCc1ccccc1F)c1cc2ccccn2n1 | / | . | / | / | / | .
COc1cc2c(cc1OC)C(c1ccc(F)cc1)N(c1ccc(F)cc1)C(=O)C2 (stereo not drawn) | / | . | / | / | / | .
CCCCNC(=O)CO/N=C(\C)c1cc2ccccc2o1 | . | . | . | . | . | 16µM
CCN(CC)c1ccc(NC(=O)c2cccc(F)c2)c(C)c1 | 16µM | 5.8µM | ? | ? | 18µM | ?
CC(C)Oc1ccc(CN=C(N)N=C(N)N)cc1Cl | ? | ? | ? | . | . | .
COC(=O)c1c(C)oc2ccc(N(C(=O)c3ccncc3)S(=O)(=O)c3ccc(C)cc3C)cc12 | ? | ? | 23.1µM | 14.6µM | . | ?
Cc1ccccc1NNC(=O)C(=O)NNc1ccccc1C | 18µM | ? | . | ? | . | .
CCOC(=O)c1c(C)c(C(=O)NCc2ccc3c(c2)OCO3)c(C)n1CC | . | . | . | . | . | .
Cc1cc2oc3cc(NCCC4CCCN4C)ccc3c(=O)c2cc1C (stereo not drawn) | ? | . | ? | 16µM | ? | .
CC(NC(=O)/C(C#N)=C/c1cccs1)c1ccccc1 (stereo not drawn) | . | . | . | . | . | .
O=C(CN1CCC(C(=O)c2ccc(Cl)cc2)CC1)Nc1ccc2c(c1)OCCO2 | ? | ? | ? | . | . | 9.2µM
O=[N+]([O-])c1ccc(Oc2cccnc2)c([N+](=O)[O-])c1 | ? | ? | ? | 5.8µM | ? | .
CC(C)C(=O)Nc1ccc(-c2nc3cccnc3o2)cc1 | . | . | . | ? | . | ?
Fc1cc(Br)ccc1Nc1c2c(nc3nc(-c4cccs4)nn13)CCCC2 | / | ? | / | / | / | .
